About 840 (0.24%) of roughly 350,000 compounds were called active. The sample as a whole holds a higher share of actives than the screen did. Values without a mark were called inactive. Cut-off read from the data, not from the text of the source: active = inhibition above about 10%; inactive = the rest.
molecular target: Toxin B (Clostridioides difficile) (UniProt P18177); assay: TcdB glycohydrolase inhibitors, primary screen, biochemical, single point, plate reader (AID 652162); conditions: TcdB glycohydrolase enzymatic assay, at 9.99 µM, stronger effect = higher value
Sequence (P18177 whole entry, looked up): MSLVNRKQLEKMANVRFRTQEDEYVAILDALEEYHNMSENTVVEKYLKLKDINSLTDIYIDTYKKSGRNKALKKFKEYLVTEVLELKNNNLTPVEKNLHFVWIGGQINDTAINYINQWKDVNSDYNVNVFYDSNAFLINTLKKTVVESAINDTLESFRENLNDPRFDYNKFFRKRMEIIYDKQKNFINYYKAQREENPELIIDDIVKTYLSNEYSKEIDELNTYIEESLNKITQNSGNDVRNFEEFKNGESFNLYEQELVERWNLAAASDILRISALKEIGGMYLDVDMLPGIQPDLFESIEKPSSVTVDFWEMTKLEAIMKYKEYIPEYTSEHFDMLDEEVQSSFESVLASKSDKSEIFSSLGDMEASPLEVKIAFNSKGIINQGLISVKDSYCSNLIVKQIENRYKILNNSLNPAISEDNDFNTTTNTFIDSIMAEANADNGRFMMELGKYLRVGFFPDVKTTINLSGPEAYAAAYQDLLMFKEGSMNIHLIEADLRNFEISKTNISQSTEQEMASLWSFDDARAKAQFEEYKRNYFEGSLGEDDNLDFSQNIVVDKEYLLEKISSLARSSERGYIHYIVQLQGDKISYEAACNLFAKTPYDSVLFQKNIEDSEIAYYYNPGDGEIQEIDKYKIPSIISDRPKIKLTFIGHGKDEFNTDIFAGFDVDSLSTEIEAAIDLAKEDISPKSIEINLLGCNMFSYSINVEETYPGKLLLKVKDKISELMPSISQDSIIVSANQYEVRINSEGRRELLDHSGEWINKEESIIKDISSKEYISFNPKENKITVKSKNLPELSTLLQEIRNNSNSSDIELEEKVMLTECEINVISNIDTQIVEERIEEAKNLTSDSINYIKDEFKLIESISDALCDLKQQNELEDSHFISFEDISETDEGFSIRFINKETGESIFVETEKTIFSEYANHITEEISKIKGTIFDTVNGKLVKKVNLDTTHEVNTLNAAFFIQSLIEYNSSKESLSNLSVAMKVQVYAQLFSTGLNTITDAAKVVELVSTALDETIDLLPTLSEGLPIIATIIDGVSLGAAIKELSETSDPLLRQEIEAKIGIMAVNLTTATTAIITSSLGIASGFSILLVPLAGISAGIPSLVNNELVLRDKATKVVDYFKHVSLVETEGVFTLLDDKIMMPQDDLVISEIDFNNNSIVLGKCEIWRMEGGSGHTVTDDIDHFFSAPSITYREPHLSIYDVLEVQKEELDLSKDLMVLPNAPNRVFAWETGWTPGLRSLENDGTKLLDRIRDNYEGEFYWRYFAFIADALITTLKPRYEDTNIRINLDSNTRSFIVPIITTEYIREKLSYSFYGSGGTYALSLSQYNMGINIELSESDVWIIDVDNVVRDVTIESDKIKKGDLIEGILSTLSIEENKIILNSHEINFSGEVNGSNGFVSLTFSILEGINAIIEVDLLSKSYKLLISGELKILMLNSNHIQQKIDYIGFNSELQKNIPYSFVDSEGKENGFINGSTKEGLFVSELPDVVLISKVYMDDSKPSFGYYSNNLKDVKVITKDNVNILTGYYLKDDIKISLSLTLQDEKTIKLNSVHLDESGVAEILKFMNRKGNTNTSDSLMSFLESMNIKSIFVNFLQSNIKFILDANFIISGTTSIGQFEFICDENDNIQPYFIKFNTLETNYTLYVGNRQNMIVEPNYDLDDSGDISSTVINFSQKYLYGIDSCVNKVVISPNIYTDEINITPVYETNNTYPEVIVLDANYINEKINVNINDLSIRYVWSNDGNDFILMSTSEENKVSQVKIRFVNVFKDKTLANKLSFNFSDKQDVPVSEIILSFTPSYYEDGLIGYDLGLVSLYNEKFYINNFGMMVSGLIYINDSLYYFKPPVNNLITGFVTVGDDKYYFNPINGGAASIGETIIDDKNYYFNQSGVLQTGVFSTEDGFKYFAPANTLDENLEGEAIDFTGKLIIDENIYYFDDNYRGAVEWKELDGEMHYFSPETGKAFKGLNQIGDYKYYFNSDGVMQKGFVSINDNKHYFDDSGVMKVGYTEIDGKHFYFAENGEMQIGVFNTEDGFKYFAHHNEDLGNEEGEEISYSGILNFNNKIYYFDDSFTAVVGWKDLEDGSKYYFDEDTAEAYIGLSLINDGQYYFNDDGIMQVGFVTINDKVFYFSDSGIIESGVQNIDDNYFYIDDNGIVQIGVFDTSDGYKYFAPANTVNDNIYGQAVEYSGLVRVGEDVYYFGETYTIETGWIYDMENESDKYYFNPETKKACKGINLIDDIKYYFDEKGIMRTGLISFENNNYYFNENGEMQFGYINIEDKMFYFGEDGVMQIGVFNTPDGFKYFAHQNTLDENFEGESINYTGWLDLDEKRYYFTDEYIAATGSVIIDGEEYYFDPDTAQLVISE

SMILES | inhibition
COc1ccc(NC(=O)Nc2ccc3c(c2)C(=O)N([C@H](C)CO)C[C@H](C)[C@H](CN(C)C(=O)Nc2c(C)noc2C)OCCCC[C@@H](C)O3)cc1 | 0.188%
CCOC(=O)C1CCN(Cc2c(C(=O)N3CCOCC3)nc3c(C)cccn23)CC1 | 1.15%
CCC(=O)N(C)C[C@@H]1Oc2ncc(C#Cc3cccnc3)cc2C(=O)N([C@@H](C)CO)C[C@@H]1C | 0.973%
O=C(C[C@@H]1C[C@@H]2c3cc(NS(=O)(=O)c4ccc(F)cc4)ccc3O[C@@H]2[C@H](CO)O1)NCc1cc(F)ccc1F | -0.254%
O=C(c1ccncc1)N1CC(=O)N2[C@H](CO)[C@H](c3ccc(-c4ccccc4F)cc3)[C@@H]2C1 | -0.127%
CO[C@H]1CN(C)C(=O)c2cc(NS(=O)(=O)CC(F)(F)F)ccc2OC[C@H](C)N(C(=O)c2ccc3c(c2)OCO3)C[C@H]1C | 0.021%
O=c1[nH]c(CN2CCOCC2)nc2scc(-c3ccccc3)c12 | 2.63%
C[n+]1ccc(/C=C/c2c[nH]c3ccccc23)cc1 | 1.44%
C[C@@H]1CN([C@H](C)CO)C(=O)c2cc(C3=CCCC3)cnc2O[C@H]1CN(C)C | 0.146%
O=C(CCN1CCCCC1)N[C@H]1CC[C@H](CCNS(=O)(=O)c2ccc(F)cc2)O[C@@H]1CO | 0.554%
C[C@H](CO)N1C[C@H](C)[C@@H](CN(C)C(=O)Nc2cccc3ccccc23)Oc2c(NS(=O)(=O)c3ccccc3)cccc2C1=O | -1.06%
Nc1ccccc1-c1nc2ccncc2[nH]1 | 12.2% (active)
COc1ccc(NC(=O)N(C)C[C@H]2Oc3c(NC(=O)C4CC4)cccc3C(=O)N([C@@H](C)CO)C[C@@H]2C)cc1 | -0.546%
CNC[C@H]1Oc2ncc(-c3ccccc3C)cc2C(=O)N([C@@H](C)CO)C[C@@H]1C | 0.537%
CCCC#Cc1ccc([C@H]2[C@@H](CO)N3C(=O)CN(C(=O)c4ccncc4)C[C@H]23)cc1 | 0.225%
O=C(N[C@H]1C=C[C@@H](CC(=O)N2CCc3ccccc3C2)O[C@@H]1CO)C1CCOCC1 | 1.24%
C/C(=N\NC(=O)COc1c(C)cccc1C)c1cccs1 | 0.614%
O=c1c([N+](=O)[O-])cccn1Cc1ccc(F)cc1Cl | 38.4% (active)
C[C@@H]1CCCCO[C@H](CN(C)C(=O)Nc2cccc3ccccc23)[C@H](C)CN([C@@H](C)CO)C(=O)c2cc(NC(=O)CCCN(C)C)ccc2O1 | -0.333%
Cc1cccn2c(CN(C)C3CCCc4ccccc43)c(C(=O)N3CCOCC3)nc12 (centres undefined) | 11% (active)
COc1ccc(S(=O)(=O)N(C)C[C@@H]2Oc3ccc(NC(=O)C4CC4)cc3CC(=O)N([C@@H](C)CO)C[C@@H]2C)cc1 | 0.342%
O=C(C[C@@H]1CC[C@H](NC(=O)Cc2ccccn2)[C@H](CO)O1)NCCc1ccncc1 | -1.24%
COc1ccccc1S(=O)(=O)N1CC[C@@H]2[C@H]1c1cc(-c3ccccc3)ccc1N[C@@H]2CO | -0.443%

SMILES | inhibition
COc1ccc(NC(=O)N[C@H]2CC[C@@H](CCNC(=O)c3cc(Cl)cc(Cl)c3)O[C@H]2CO)cc1 | -0.154%
COc1ccccc1-n1c(SCC(=O)O)nc2sc3c(c2c1=O)CCC3 | -0.511%
O=C(NN=C1CCC(=NNC(=O)c2cccnc2)CC1)c1cccnc1 | 54% (active)
COc1ccc(C#Cc2ccc([C@H]3[C@H]4CN(C(=O)c5ccncc5)CC(=O)N4[C@H]3CO)cc2)cc1 | -0.009%
COc1cccc(NC(=O)N[C@@H]2C=C[C@H](CC(=O)NCc3ccccn3)O[C@H]2CO)c1 | -0.684%
COCCNC(=O)[C@@H]1[C@@H](CO)[C@@H]2Cn3c(ccc(-c4ccccc4F)c3=O)[C@@H]2N1C(=O)C1CC1 | -1.01%
S=C(NCc1ccco1)Nc1ccc2c(c1)OCCO2 | -0.084%
CC(C)NC(=O)Nc1ccc2c(c1)C(=O)N([C@@H](C)CO)C[C@H](C)[C@@H](CN(C)C)O2 | 0.811%
CC1CCN(C(=O)/C(=C\c2ccccc2)NC(=O)c2ccccc2)CC1 | 0.574%
CO[C@@H]1CC[C@@H]2CCOc3c(C#N)cccc3C(=O)N(C)C[C@@H](C)C(=O)N(C)C[C@@H]1O2 | -0.159%
O=C(C[n+]1ccccc1)N/N=C/c1ccc(O)cc1 | 11.1% (active)
COC(=O)CN1C(C)=Nc2ccc(Br)cc2C1c1ccccc1 (centres undefined) | 55.6% (active)
C[C@H](CO)N1C[C@H](C)[C@H](CN(C)S(=O)(=O)c2cccc(F)c2)Oc2ncc(/C=C/c3ccccc3)cc2C1=O | 0.994%
COc1ccc(NC(=O)N(C)C[C@H]2Oc3cc(-c4ccncc4)ccc3S(=O)(=O)N([C@@H](C)CO)C[C@H]2C)cc1 | 0.138%
COc1ccc(CN(C)C[C@H]2OCCCC[C@H](C)Oc3ccc(NC(=O)NC4CCCCC4)cc3C(=O)N([C@@H](C)CO)C[C@@H]2C)cc1 | 0.374%
CN1CCN(/N=C/c2c[nH]c3ccccc23)CC1 | 12.7% (active)
O=C(COC(=O)c1cccnc1Cl)NC(=O)NC1CCCCC1 | 1.25%
CCC1(CC)C(=O)C2=C3C1[C@H](C(=O)OC)C=C(C(=O)OC)C[C@H]3[C@H]1C(=O)N(Cc3ccccc3)C(=O)[C@H]1[C@H]2C (some centres undefined) | 0.94%
COc1cc(/C=C2\C(=N)N3N=C(CC(=O)N4CCOCC4)SC3=NC2=O)cc(OC)c1OC | 0.211%
CCOC(=O)CNC(=O)CSc1ncccc1-c1nc2ccccc2[nH]1 | -7.68%
N#C[C@@H]1[C@H](c2ccccc2-c2cccc(F)c2)[C@@H](CO)N1C(=O)CN1CCOCC1 | -0.655%
COCC(=O)Nc1ccc2c(c1)[C@H]1C[C@H](CC(=O)NCc3ccc(OC)cc3)O[C@@H](CO)[C@H]1O2 | 1.91%
Cc1nnc(Sc2nc3c(c(=O)[nH]c(=O)n3C)n2Cc2ccccc2)s1 | -0.878%

SMILES | inhibition
COc1ccc(C(C)NC(=O)C23CC4CC(CC(C4)C2)C3)cc1 (centres undefined) | 0.441%
Cc1noc(C)c1NC(=O)N(C)C[C@@H]1OCCCC[C@H](C)Oc2ccc(NC(=O)NC3CCCCC3)cc2C(=O)N([C@H](C)CO)C[C@H]1C | 1.84%
CNC(=O)C[C@@H]1CC[C@@H]2[C@H](COC[C@H](O)CN2Cc2ccc(C(F)(F)F)cc2)O1 | -1.26%
Cc1noc(C)c1NC(=O)N(C)C[C@@H]1OCCCC[C@H](C)Oc2ccc(NC(=O)NC3CCCCC3)cc2C(=O)N([C@H](C)CO)C[C@@H]1C | 0.987%
COCC(=O)N1C[C@H]2[C@@H](c3ccccc31)[C@@H](CO)N2C(=O)NC(C)C | -0.399%
COc1ccc2c3c(n(C)c2c1)[C@H](CO)N(C(C)=O)CC31CN(C(=O)c2cnccn2)C1 | 0.415%
C[C@H]1CN([C@@H](C)CO)S(=O)(=O)c2ccc(-c3ccccc3F)cc2O[C@H]1CN(C)C(=O)C1CC1 | -0.346%
C[C@H](CO)N1C[C@H](C)[C@H](CN(C)S(=O)(=O)c2cccs2)Oc2ccc(NC(=O)Nc3ccccc3)cc2C1=O | -11.1%
CCS(=O)(=O)N1CCC2(CC1)CN(Cc1ccc3c(c1)OCO3)[C@H](CO)c1[nH]c3cc(OC)ccc3c12 | 0.545%
COc1ccc(-c2ccc(OC(=O)NC3CCS(=O)(=O)C3)cc2)cc1 (centres undefined) | 10.6% (active)
Cc1noc(C)c1S(=O)(=O)N(C)C[C@@H]1Oc2c(NS(=O)(=O)c3cn(C)cn3)cccc2C(=O)N([C@H](C)CO)C[C@@H]1C | -0.292%
C/C=C/c1ccc2c(c1)O[C@H](CN(C)Cc1cccc(F)c1)[C@H](C)CN([C@H](C)CO)S2(=O)=O | 0.906%
C[C@@H]1CCCCO[C@@H](CN(C)C(=O)NC2CCCCC2)[C@@H](C)CN([C@@H](C)CO)C(=O)c2cc(NC(=O)C3CCCCC3)ccc2O1 | 0.287%
Cn1cnc(CCNC(=O)C[C@H]2CC[C@@H]3[C@H](COC[C@H](O)CN3C(=O)C3CC3)O2)c1 | -0.073%
Cc1noc(C)c1S(=O)(=O)Nc1ccc2c(c1)C(=O)N([C@@H](C)CO)C[C@H](C)[C@@H](CN(C)C)OCCCC[C@@H](C)O2 | -1.17%
CC(Oc1ccc(Br)cc1)C(=O)NC1CCCCCC1 (centres undefined) | 2.69%
COC(=O)C[C@H]1CC[C@H]2[C@@H](COc3ccc(NC(=O)C4CC4)cc3C(=O)N2C)O1 | 0.647%
O=C(C[C@H]1C[C@H]2c3cc(NC(=O)c4ccc5c(c4)OCO5)ccc3O[C@H]2[C@@H](CO)O1)NCc1cccc(F)c1 | 15.2% (active)
COc1ccc(S(=O)(=O)N2CCCCC2)cc1C(=O)NC1CCS(=O)(=O)C1 (centres undefined) | 0.566%
CC(C)NC(=O)N1C[C@@H]2[C@H](c3ccccc31)[C@@H](CO)N2Cc1ccc(Cl)cc1 | -0.718%
C[C@H]1CN([C@@H](C)CO)C(=O)Cc2cc(N(C)C)ccc2O[C@@H]1CN(C)S(=O)(=O)c1ccc(F)cc1 | -6.02%
CO[C@@H]1CN(C)C(=O)c2cc(NC(C)=O)ccc2OC[C@H](C)N(Cc2ccccc2F)C[C@@H]1C | -0.886%
CCCNC(=O)C[C@H]1C[C@@H]2c3cc(NC(=O)NC4CCCC4)ccc3O[C@@H]2[C@@H](CO)O1 | -0.087%
